Compound activity deposited in PubChem by several laboratories.
Shown are actives, neighbours in structure and some others; about 3.4% of the full set was active somewhere.
H9c2 protect – cardioprotection against H2O2-induced cell death, primary screen, uHTS, H9c2 cells, ATPLite luminescence. 360,000 compounds, 0.63% hits. protection from H2O2 cell death, % at 20 µM. H9c2 cardiomyocytes, H2O2 injury protection, 2 h;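 active means compounds giving at least 50% protection of heart cells from peroxide-induced death in the single-dose screen, raw or plate-pattern-corrected value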;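 further: 0% = DMSO wells with peroxide and 100% = DMSO wells without peroxide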
GalR3 antag – GalR3 antagonists in HEK293 cells, primary screen, cell-based, fluorescence readout; HEK293 GalR3-CNG cAMP membrane potential fluorescence; galR3 body fused to GalR1 C-terminus; inhibition, % at 3 µM; 360,000 compounds, 0.44% hits; AID 651719, 2012;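 active means inhibition above the screen-wide average plus 3 SD, cut at about 13% in these data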;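 further: forskolin and galanin both at EC90 stimulate the cells; cAMP rise reported by CNG channel membrane potential dye signal; 0% = forskolin plus galanin with DMSO and 100% = forskolin alone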
Target sequence (O60755 1-299 limits assumed): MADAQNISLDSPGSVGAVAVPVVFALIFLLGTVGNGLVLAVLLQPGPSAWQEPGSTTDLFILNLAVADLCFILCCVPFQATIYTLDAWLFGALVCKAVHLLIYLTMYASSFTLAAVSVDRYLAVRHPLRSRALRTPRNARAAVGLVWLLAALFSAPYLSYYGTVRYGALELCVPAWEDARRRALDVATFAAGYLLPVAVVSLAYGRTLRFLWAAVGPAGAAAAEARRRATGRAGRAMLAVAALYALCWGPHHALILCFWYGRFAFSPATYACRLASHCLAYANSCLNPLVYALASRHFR
FXN GAA850 act – FXN promoter activators, primary screen, cell-based, luciferase luminescence, HEK293 lucGAA850; activation, % at 6 µM; AID 540364, 2011; 360,000 compounds, 0.56% hits; HEK293 lucGAA850 FXN promoter luciferase reporter, 24 h; percent of 10 µM SAHA response;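 active means activation above the average of all compounds screened plus 3 SD, cutoff fixed separately per campaign, cut at about 7.5% in these data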;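 further: 0% = DMSO wells and 100% = 10 µM SAHA wells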
NR2F2 inh – NR2F2 transcriptional activity inhibitors, primary screen, cell-based, luciferase reporter, HEK293T, luminescence | COUP transcription factor 2 (Homo sapiens), P24468 | HEK293T NGFI-A luciferase reporter | inhibition, % at 8.6 µM | 370,000 compounds, 0.7% hits;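 active means inhibition above a per-plate cutoff, mean inhibition of test wells between control levels plus 3 SD, cut at about 38% in these data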;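 further: cells cotransfected with COUP-TFII expression vector driving the NGFI-A reporter; 0% = median of COUP-TF2 test wells and 100% = reporter-only cells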
Target sequence (P24468 whole entry, looked up): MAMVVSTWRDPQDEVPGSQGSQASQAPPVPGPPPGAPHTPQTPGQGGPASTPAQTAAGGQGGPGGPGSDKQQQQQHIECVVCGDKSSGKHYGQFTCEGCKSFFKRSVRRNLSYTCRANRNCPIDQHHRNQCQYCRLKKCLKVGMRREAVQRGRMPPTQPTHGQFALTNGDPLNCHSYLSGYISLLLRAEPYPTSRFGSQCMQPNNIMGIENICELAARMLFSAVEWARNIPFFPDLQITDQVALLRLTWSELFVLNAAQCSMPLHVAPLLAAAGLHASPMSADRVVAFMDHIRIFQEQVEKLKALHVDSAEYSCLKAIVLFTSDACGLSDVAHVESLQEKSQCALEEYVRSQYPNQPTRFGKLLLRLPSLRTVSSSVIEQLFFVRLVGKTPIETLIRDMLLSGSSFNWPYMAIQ
Gli-Sufu antag – Gli-Sufu pathway antagonists, primary screen, luciferase luminescence, Sufu-KO-LIGHT cells, uHTS | Sufu-KO-LIGHT fibroblasts, Gli luciferase reporter luminescence | inhibition, % at 5 µM | 340,000 compounds, 0.74% hits | AID 588413, 2011;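 active means inhibition above about 55%, limit read from the data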;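 further: 0% = DMSO-treated cells and 100% = wells with medium but no cells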
SMARCA2 activ – SMARCA2 (BRM) function activators, primary screen, cell-based, luminescence, high throughput; MG213 cells, MMTV-luciferase reporter, dexamethasone, overnight; AID 652017, 2013; 370,000 compounds, 1% hits; activation, % at 9.1 µM; in the data active means activation above about 7.8%;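 further: 0% = vehicle wells and 100% = reference activator wells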
Gli antag conf – Gli-SUFU pathway antagonists, confirmation, single concentration, luciferase luminescence, Sufu-KO-LIGHT cells; inhibition, % at 5 µM; Gli luciferase reporter; 2,500 compounds, 40% hits; shares compounds with Gli-Sufu antag;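 active means mean inhibition at 5 µM reaching about 45%, limit read from the data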;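 further: plate controls were DMSO-treated cells for no effect and wells lacking cells for full effect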
Gli cytotox – cytotoxicity in Sufu-KO-LIGHT cells, confirmation, cytotoxicity control for Gli-SUFU antagonist project, cell-based, ATP luminescence, single concentration; cytotoxicity, % at 5 µM; AID 651994, 2013; shares compounds with Gli-Sufu antag; 2,500 compounds, 32% hits;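 active means mean cytotoxicity at 5 µM above about 25%, limit read from the data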;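 further: cells exposed to compound overnight for roughly 16 to 18 hours; plate controls were DMSO wells with cells for no effect and medium without cells for full effect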
Wnt3a cs – Wnt3a reporter signal inhibition, confirmation, counter-screen for Gli-SUFU antagonist project, Wnt-LIGHT cells, luminescence, single concentration | shares compounds with Gli-Sufu antag | AID 651995, 2013 | inhibition, % at 6.25 µM | 2,500 compounds, 20% hits | Wnt3a-driven luciferase reporter;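 active means mean inhibition above about 25%, limit read from the data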
* marks the source's active call; other numbers are inactive results; / = not tested or not shown; ! = not confirmed by another sample.

SMILES	H9c2 protect	GalR3 antag	FXN GAA850 act	NR2F2 inh	Gli-Sufu antag	SMARCA2 activ	Gli antag conf	Gli cytotox	Wnt3a cs
CCc1ccccc1NC(=S)N=Nc1c(O)n(C)c2ccc(S(=O)(=O)N3CCOCC3)cc12	22.6	-1.9	-1.2	7.7	65.9*	-2.6	47.7*	19.5	-25.4
COc1ccc2c(c1)c([C@@H]1[C@H](C)[C@H]3CCCC[C@H]3CN1S(=O)(=O)c1ccc(C)cc1)cn2C	-16.1	-7.4	0.6	6.9	6.4	-4.3	/	/	/
CCCCCn1c(=N)n(CC(O)COc2ccccc2OC)c2ccccc21 (centres undefined)	-18.3	-6.3	-8.2	-0.1	81.4*!	-1.4	41.5	17.0	-13.6
CCCCN(CC)CCCNC(=O)c1cc2c(-c3ccc(OC)c(OC)c3)nn(C)c2s1	0.2	-5.8	-0.4	-13.9	56.4*	2.4	17.5	10.8	-13.6
Nc1ncnc2c1nc(N1CCCCC1)n2[C@@H]1O[C@H](CO)[C@@H](O)[C@H]1O	8.8	1.0	2.3	-18.8	-9.4	-0.9	/	/	/
Cc1ccc(C(=O)NNC(=S)NC(=O)c2ccccc2)cc1	11.9	-0.6	0.7	-22.6	-6.6	-3.5	/	/	/
O=C(COC(=O)CSc1ccc(F)cc1)NCC1CCCCC1	-1.0	5.3	0.0	-5.8	95.1*	-2.5	30.2	16.1	-5.6
Cc1ccc(O)c(NC(=O)C2=CC(c3cccs3)=NS(=O)(=O)N2C)c1	1.1	/	-2.5	17.6	93.9*	-3.6	15.7	-3.5	2.8
O=C(NCc1ccc(Cl)cc1Cl)C1CCN(S(=O)(=O)c2ccc3c(c2)OCCCO3)CC1	-1.2	-0.6	-4.5	12.5	63.1*	-2.3	-0.9	-5.9	-46.8
O=C(CN1CCOCC1)NCc1cc([N+](=O)[O-])ccc1O	2.9	-5.9	-0.2	10.1	55.1*	-1.1	22.4	0.4	-2.8
Cc1sc(NC(=O)CSc2nnc(C(C)C)n2C)c(C#N)c1C	7.5	-2.7	-0.9	5.0	56.2*	-2.3	25.5	0.5	-4.0
Cc1nc2ncnn2c(N2CCN(S(=O)(=O)c3ccc(Br)cc3)CC2)c1C	-16.3	6.1	-1.2	-8.6	57.4*	-2.3	32.6	0.9	1.3
COc1ccc(Cc2nc3ccc(C(=O)NC(C)Cc4ncccc4C)cc3o2)cc1OC (centres undefined)	11.9	-3.3	-0.3	25.0	20.3	-0.5	/	/	/
Cc1ccc(S(=O)(=O)N2C[C@@H]3[C@H]4CC[C@H](C4)[C@@H]3[C@@H](C)[C@@H]2c2cn(Cc3ccccc3)c3ncccc23)cc1	-23.2	-4.2	1.8	3.5	-8.9	-4.4	/	/	/
O=C(NN=Cc1ccc(O)cc1)c1ccccc1NS(=O)(=O)c1cccs1	27.1	-2.2	1.4	14.3	-3.6	-1.7	/	/	/
Cc1c[nH]c2cccc(-c3cccc4ccccc34)c12	/	/	/	-4.4	/	-1.6	/	/	/
Cc1csc(=Nc2cccnc2)n1Cc1ccco1	1.7	-8.9	2.1	-1.6	55.5*	-2.5	4.4	-0.5	-22.1
COc1cc(NC(=O)CCC(=O)c2cccs2)cc(OC)c1	-3.6	-2.4	-0.3	-9.0	-17.0	3.8	/	/	/
O=C(Nc1ccc(S(=O)(=O)N2CCOCC2)cc1)c1ccc(Cl)cc1Cl	-5.2	-8.3	2.3	17.9	16.9	3.6	/	/	/
COc1ccc(OC)c(NC(=O)CSc2nnc(-c3cnccn3)n2C)c1	-0.2	1.1	0.9	6.2	-14.3	-0.8	/	/	/
Cc1nn(Cc2c(Cl)cccc2Cl)c(C)c1NC(=O)c1cc(C(C)C)on1	8.8	/	-5.5	-59.0	-18.5	0.0	/	/	/
Cc1cc(CNC[C@H]2O[C@@H](n3cnc(C(N)=O)n3)[C@H](O)[C@@H]2O)c(C)n1-c1cccnc1	20.7	-2.3	2.3	3.3	1.8	-5.7	/	/	/
Cc1ccc(S(=O)(=O)N2C[C@@H]3CCCC[C@@H]3[C@@H](C)[C@H]2c2cn(Cc3ccccc3)c3ncccc23)cc1	-23.0	-3.0	-1.6	-5.1	78.5*	-4.4	85.8*	39.9*	32.6*
Cc1ccc2c(c1)N(CCC(=O)NCc1ccccn1)C(=O)CO2	-0.7	-6.3	2.1	20.2	52.7	-2.0	8.5	-0.1	5.3
NS(=O)(=O)c1ccc(NC(=O)CSc2nc3ccccc3c(=O)n2-c2ccc(Br)cc2)cc1	/	/	/	-24.7	/	-1.4	/	/	/
SMILES	H9c2 protect	GalR3 antag	FXN GAA850 act	NR2F2 inh	Gli-Sufu antag	SMARCA2 activ	Gli antag conf	Gli cytotox	Wnt3a cs
Cc1ccnc(NC(=O)CCC(=O)N(CC(=O)NCc2ccc(F)cc2)Cc2ccco2)c1	1.6	-6.1	-0.3	-4.2	62.8*	-0.8	14.7	7.9	-6.2
CC(C)c1ccccc1NC(=O)[C@@H]1CCCN1S(=O)(=O)c1cccc2cccnc12	/	/	/	6.3	/	/	/	/	/
NC(=O)c1ccc(Nc2nc(C(N)COCc3ccccc3)cs2)cc1 (centres undefined)	0.5	-7.6	-2.3	4.2	/	-2.0	/	/	/
CN(CC(=O)N1CCOCC1)S(=O)(=O)c1ccc2ccccc2c1	-2.4	-8.1	1.0	-9.6	1.8	4.6	/	/	/
CC(C)N(CCCNC(=O)C1CCC(CNS(=O)(=O)c2ccccc2)CC1)Cc1ccccc1 (centres undefined)	-8.7	-4.8	0.0	-5.6	60.2*	-1.9	27.5	18.2	-10.0
C#CCOC(=O)c1cc(Cl)c(=O)n(Cc2ccc(Cl)cc2Cl)c1	-3.7	-12.2	0.1	-8.0	8.2	-2.1	/	/	/
CC(OC(=O)CNC(=O)c1cccs1)C(=O)Nc1ccc(S(N)(=O)=O)cc1 (centres undefined)	1.5	1.2	0.4	22.1	-1.8	-1.9	/	/	/
O=C1CCN(CCc2ccccc2)CCN1[C@H](CSc1ccccc1)Cc1ccccc1	-25.1	-7.2	-1.5	-9.3	62.1*	-1.2	26.9	22.7	-12.0
Cc1ccc(NC(=S)N(CCCN2CCCC2)Cc2cccn2Cc2ccc(Cl)cc2)cc1Cl	-15.6	-3.0	3.2	24.3	60.8*	-4.6	16.1	6.1	-24.6
